About 420 (0.61%) of roughly 69,000 compounds showed an effect of 50% or more. The full list was thinned out, with strong results kept by preference.
target: T1, Histidine--tRNA ligase (Leishmania infantum) (UniProt A4I591); test: Leishmania infantum Histidine tRNA synthetase (LdHisRS); format: functional; set-up: scale not given: in the data most compounds retested in dose-response had high values; conditions: 30 µM
T1 sequence (whole entry): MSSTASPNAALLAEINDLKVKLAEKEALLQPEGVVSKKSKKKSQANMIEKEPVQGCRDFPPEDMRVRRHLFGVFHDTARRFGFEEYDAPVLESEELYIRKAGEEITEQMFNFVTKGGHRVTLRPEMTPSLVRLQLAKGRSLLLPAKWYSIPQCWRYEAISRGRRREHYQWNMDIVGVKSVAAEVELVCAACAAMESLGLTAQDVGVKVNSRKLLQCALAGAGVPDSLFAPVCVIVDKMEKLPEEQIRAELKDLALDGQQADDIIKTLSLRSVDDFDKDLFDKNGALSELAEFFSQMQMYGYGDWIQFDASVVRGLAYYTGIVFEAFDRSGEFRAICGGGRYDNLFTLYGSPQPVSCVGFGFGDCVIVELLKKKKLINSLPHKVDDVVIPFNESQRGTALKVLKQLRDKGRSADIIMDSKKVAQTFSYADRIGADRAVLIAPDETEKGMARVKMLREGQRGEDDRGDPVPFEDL

Compound | Percent Effect [%]
CNc1nc2c(s1)C(c1ccccc1F)CC(=O)N2 (stereo unspecified) | 70
O=C(CC1CCCC1)Nc1ccc(-n2cc(Br)cn2)nc1 | 10.5
CCCn1nc2c(cc1=O)CN(c1ncnc3sccc13)CC2 | 15.3
c1cc(CN2CC[C@H]3O[C@@H](COCC4CCOCC4)CC[C@H]32)ccn1 | 22
Clc1ccc(C2(CNC3=NCCN3)CCCCC2)cc1 | 50
CN(C)C(=O)N1CC2(CCOCC2)c2cc(NS(=O)(=O)C3CC3)ccc21 | 15.4
Cn1ccc(CS(=O)(=O)Cc2cccc(F)c2)cc1=O | 18.8
CN(C(=O)c1cccnc1)C1CCCN(CCc2ccccc2)C1 (stereo unspecified) | -1.64
Cc1c(-c2cnn(C)c2)nc(N)c(C#N)c1-c1ccc(CO)o1 | 19.7
Cc1nc(CN2CCO[C@@H]3CN(C(=O)CC4CC4)CC[C@@H]3C2)cs1 | 12.7
CCCN(CCc1ccccn1)C(=O)CCc1cnn(C)c1 | 1.21
Cc1nc(CN2C[C@@H]3CN(C(=O)NC(C)C)C[C@@H]3C2=O)cs1 | 2.94
Cc1nc(CN2C(=O)CC[C@H]3[C@@H]2CCN3C(=O)c2ccsc2)cs1 | 16.5
O=C1O[C@@H]2CN(S(=O)(=O)N3CCCC3)C[C@@H]2N1CCc1cccc(Cl)c1 | 7.29
CN1[C@@H](C(=O)NCC2CC2)C[C@@H]2CN(Cc3ccsc3)C[C@@H]21 | 11.9
CSc1ccccc1CN1C[C@@H]2CC[C@H](C1)N(CC1CC1)C2=O | 21.6
CN(C[C@@H]1CCC[C@@H]2CN(c3ncccn3)C[C@@H]21)C1CC1 | 23.3
Cc1cn2nc(N(C)C3CCCN(c4cccnn4)C3)sc2n1 (stereo unspecified) | 65.5
CC(C)c1nc2cc(NC(=O)Cn3ccccc3=O)ccc2o1 | 12
NCC1Cc2cc(Oc3cc(F)c(CN4CCCC4)c(F)c3)ccc2O1 (stereo unspecified) | 57.5
c1cncc(NCCCNC2CCSC2)c1 (stereo unspecified) | 28.6
CCC(=O)N(C)Cc1cccc(OC(C)C)c1 | 4.46
CCOc1nnc(CNC2CCCN(c3ccc(C)nn3)C2)s1 (stereo unspecified) | 54.8
c1cnc(N2CCO[C@H]3CN(Cc4csnn4)C[C@H]32)cn1 | 26.3

Compound | Percent Effect [%]
Cn1cc(NC(=O)C2CC(c3ccccc3)C2)ccc1=O (stereo unspecified) | 71.3
Cn1cc(-c2c(C#N)c(N)nc3c2CCc2[nH]ccc2-3)cn1 | 97.4
Cc1ccc(S(=O)(=O)NC(CO)CC(C)C)cc1N(C)C (stereo unspecified) | 43.4
CN1CCN(C(=O)[C@@H]2CC[C@@H]3[C@@H](CCN3c3ncccn3)O2)CC1 | 14
c1cnnc(N2CCCC(NCc3nc(-c4cccs4)no3)C2)c1 (stereo unspecified) | 24.7
CC(CCc1ccccc1F)C(=O)NS(=O)(=O)N(C)C(C)C (stereo unspecified) | 19.5
CN(CCCOc1ccccc1Cl)C(=O)CN1CCCCCC1=O | 21.2
O=C(NC1CC1)[C@H]1COC[C@H]2CN(c3ncc(F)cn3)C[C@H]21 | 12
CCCS(=O)(=O)C(C)C(=O)Nc1ccc2oc(C3CC3)nc2c1 (stereo unspecified) | 26.8
CN(C)C(=O)c1cccc(NC(=O)Cc2cc(F)ccc2F)n1 | 19.7
CN(Cc1ccco1)C[C@H]1OC[C@@H]2CCN(Cc3cccnc3)C[C@@H]21 | 13.2
O=C(N[C@@H]1CN(c2ncccn2)C[C@@H]2CCCO[C@@H]21)c1ccnnc1 | 22.9
CCCn1nc2c(cc1=O)CN(Cc1nc(CCOC)no1)CC2 | 48.1
COCCN1CCO[C@H]2CN(Cc3cc[nH]n3)C[C@H]21 | 23.8
CC(=O)N1CC[C@@]2(O)CCCC[C@H]2[C@@H]1c1ccccc1 | -75.8
CCn1nc2c(cc1=O)CN(CC(=O)N(C)c1nccs1)CC2 | 5.56
Cn1cc(NC(=O)N2CCC(c3ccccc3)CC2)ccc1=O | 102
CN(Cc1ccsc1)C(=O)Nc1ccc(=O)n(C)c1 | 123
O=C(c1ccco1)N1CC[C@H]2[C@H]1CCN2S(=O)(=O)C1CC1 | 5.26
Cc1ccncc1NC(=O)C1CSc2ncc(C)c(=O)n2C1 (stereo unspecified) | 15.4
CS(=O)(=O)N1C[C@@H]2COC[C@]2(COCC(=O)N2CCCC2)C1 | 2.73
COc1cccn(CC(=O)N2CCCC3(CCOCC3)C2)c1=O | 98.9
CS(=O)(=O)CCn1ccc(NC(=O)Cc2cccc(Cl)c2)n1 | 15.3
Cc1ccc(N(C)[C@@H]2CC[C@@H]3CN(C(=O)CC4CCOCC4)C[C@@H]32)nn1 | 12.8

Compound | Percent Effect [%]
Cc1cc(N2CCC(O)CC2)nc(C2CCCN2C)n1 (stereo unspecified) | 54.9
Cc1nn(C)c(=O)c2nn(-c3ccc(Cl)cc3)c(C)c12 | 5.5
Cc1noc(C)c1CNc1ccc2nc(C3CC3)sc2c1 | 75.9
c1cncc(-c2ccc3c(c2)C2(CCNCC2)CC3)c1 | -17.2
CCCN1C[C@H]2CC[C@@H]1CN(Cc1cccc(O)c1)C2 | 32.9
Cc1ccc([C@@]2(O)CC[C@@H]3CN(S(=O)(=O)c4cn(C)nc4C)C[C@@H]32)cc1 | -15.8
O=c1[nH]nc(CNCc2ccc(OC34CCCN(CC3)C4)cc2)[nH]1 (stereo unspecified) | 17.6
Cc1cc(N2CCC(Cc3ccccc3)CC2)ncn1 | 21.4
CS(=O)(=O)CCC(=O)N1C[C@@H]2CC[C@H](C1)N(Cc1ccccn1)C2=O | 18
O=C(N[C@@H]1CN(Cc2ccoc2)C[C@@H]2CCCO[C@@H]21)C1CCC1 | 11.8
O=C(c1cnccn1)N1C[C@@H]2[C@@H](C1)OCC(=O)N2CC1CCCC1 | -944
Cc1ccccc1CC(C)(C)NC(=O)COc1cccc(C(N)=O)c1 | 22.1
COc1c(NC(=O)N(C)CCOc2ccccc2)c(C)nn1C | 24.1
COc1ccccc1CN1C(=O)O[C@@H]2CN(CC3CC3)C[C@@H]21 | 10
CCN1C[C@H]2C3(CCN(S(=O)(=O)CC)CC3)CC[C@@]2(C(=O)N(C)C)C1 | 7.69
Cc1ccc(CN2C[C@@H](OCc3csc(C)n3)[C@H]3COC[C@H]32)s1 | 21
Cc1ccc(N2C[C@H]3OCC[C@H]3[C@H](C(=O)NC3CCC3)C2)nn1 | 11.8
Cc1cc(O)ccc1-c1cc(-c2cnn(C)c2C2CC2)c(C#N)c(N)n1 | 29.1
CCCN(C(=O)c1ccncc1)c1nc2c(s1)CCc1c-2cnn1C | 82.3
Cn1ccnc1Sc1ccc(S(N)(=O)=O)cn1 | 10.3
CN(C)C(=O)N1C[C@@H]2CC[C@H](C1)N(Cc1ccc3nsnc3c1)C2 | 24
Cc1cccc(N2Cc3nc(=O)n(Cc4cccc(F)c4)n3C2=O)c1 | 14.1
Cn1nc2c(cc1=O)CN(Cc1nc(C3CC3)no1)CC2 | 102

From ChEMBL document CHEMBL3988442, “University of Dundee, Small-Polar-MMV Screening Library” (2021)
